Bioassay records deposited in PubChem by National Center for Advancing Translational Sciences (NCATS).
Rows were chosen to be rich in hits. Some 3.9% of all compounds tested hit in one or more screens of this group.
HT1080 IDH1KD tx = kills HT-1080 cells with IDH1 knockdown | HT-1080 IDH1 knockdown viability, ATP luminescence, 48 h | 360,000 tested, 2% active | AID 686971 | Potency, µM (doses to about 46.1 µM), without a hit: at the top dose activity, negative = toxicity, hits mostly cytotoxic;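 note: 0% = DMSO wells and -100% = cell-free medium wells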
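IDH1KD HT-1080 cells, 750/well, RPMI + 5% FBS; compound pinned after 2 h settling; 48 h, 37 °C; CellTiter-Glo luminescence; % activity normalised to DMSO and no-cell wells; curves fitted, classed by r2 and efficacy.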
TGFb SMAD3 inh = TGF-b pathway inhibition. 410,000 tested, 1.2% active. HepG2 CAGA-GFP TGF-b/SMAD3 reporter, GFP fluorescence, 18 h; TGF-beta stimulated, 500 pg/mL final. AID 588855. Potency, µM (doses to about 46.1 µM), for the others: at the top dose activity, negative = inhibition, actives largely listed as inhibitors; note: % is set by controls: 0 for no effect and ±100 for the full control effect; nearly all actives have a fitted effect of over 65% in size
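Smad-responsive CAGA-GFP expression was quantified in HEPG2 cells exposed to compounds and 500 pg/mL final TGF-beta for 18 h at 37 degrees C; unstimulated wells defined full inhibition.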
ATXN2 expr inh = inhibitors of ATXN2 expression; HEK-293 ATXN2-luciferase reporter, luminescence, 24 h; Potency, µM (doses to about 57 µM), for the others: top-dose activity change, negative = inhibition, most hits filed as inhibitors; 360,000 tested, 0.72% active; AID 1745845; note: % is set by controls: 0 for no effect and ±100 for the full control effect; nearly all actives have a fitted effect of over 55% in size
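ATXN2-luciferase reporter cells (luciferase flanked by upstream and downstream ATXN2 gene portions) were treated 24 h at 37 °C with compounds at up to 57 uM. SteadyGlo luminescence gave expression; GF-AFC fluorescence gave viability.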
ATXN viability = reduces viability in counter-screen for ATXN expression inhibitors | S2 cells (HEK-293 line with an ATXN2-luciferase reporter) viability, CellTiter-Fluor protease fluorescence, 24 h | Potency, µM (top dose mostly 56.7 µM), hits mostly cytotoxic | 400,000 tested, 0.49% active | AID 651635; note: nearly all actives have a fitted effect of over 40% in size
HT1080-NT tox = kills 2HG-producing HT-1080-NT fibrosarcoma cells. HT-1080-NT fibrosarcoma viability, CellTiter-Glo ATP luminescence, 48 h. Potency, µM (series often up to 46.1 µM), inactives show at the top dose activity, negative = less viability, hits mostly cytotoxic. 360,000 tested, 1.6% active. AID 686970;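 note: NT is the 2HG producing partner of a matched IDH1 knockdown line; 0% = DMSO-treated cells and -100% = media-only wells without cells; nearly all actives have a fitted effect of over 55% in size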
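750 cells/well, RPMI + 5% FBS; 2 h settle, compound pin-transfer, 48 h at 37 degrees C. CellTiter-Glo 10 min RT, luminescence. Normalized to DMSO and media-only wells.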
HepG2 tox = HepG2 cytotoxicity, counter-screen for TGF-b inhibitors; HepG2 CAGA-GFP viability, ATP luminescence, 18 h; Potency, µM (titrated, usually from 46.1 µM), for the others: at the highest dose activity change, negative = cytotoxicity, hits mostly cytotoxic; 410,000 tested, 0.76% active
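CellTiter-Glo luminescence gave cytotoxicity after 18 hours at 37 degrees C. The cells were HepG2 CAGA-GFP in 1% FBS DMEM, stimulated with 500 pg/mL TGF-beta after compound addition. %Activity was normalised to no-cell wells (complete cell-killing) and DMSO (no toxicity), and curves were fitted and classified.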
* marks the source's active call; other numbers are inactive results; [ ] = another dose, or the depositor's remark. Calls come from the whole dose curve; as a rule, active = well fitted curve in the direction sought with a large enough effect; inconclusive = small, poorly fitted or top-dose-only effect, or another doubt; inactive = no such curve, though single readings can be large; an effect the other way counts as inactive or inconclusive. Potency is the fitted concentration of half-maximal effect.

What do the screens show for `Cc1ccc2nc(-c3ccccc3)c(Cc3cccc(Cl)c3)n2c1`?
HT1080 IDH1KD tx: inconclusive; TGFb SMAD3 inh: 14µM*; ATXN2 expr inh: -25%; ATXN viability: inconclusive; HT1080-NT tox: inconclusive; HepG2 tox: -50%

Results for O=C(NCCCc1nc2ccccc2n1CCOc1ccccc1)C1CCCCC1 ?
TGFb SMAD3 inh: 0%; HepG2 tox: 0%

Results for COc1ccc(-c2nc(CSCC(=O)N3CCN(c4ccccc4F)CC3)c(C)o2)cc1 ?
TGFb SMAD3 inh: 6.3µM*; ATXN2 expr inh: inconclusive; HepG2 tox: -35%

How did COc1ccc2c(-c3ccc(OCCN4CCOCC4)cc3)c(-c3ccccc3OC)sc2c1 do in these assays?
HT1080 IDH1KD tx: -18%; TGFb SMAD3 inh: 6%; ATXN2 expr inh: -15%; ATXN viability: inactive; HT1080-NT tox: -18%; HepG2 tox: -23%

How did O=C1NC(=O)[C@@]2(CCOc3ccc(F)cc32)N1 do in these assays?
ATXN2 expr inh: 0%; ATXN viability: inactive

What do the screens show for `CCc1ccccc1NC(=O)Nc1ccc2c(c1)N(CC)C(=O)c1ccccc1S2`?
TGFb SMAD3 inh: 11µM*; HepG2 tox: -34%

What do the screens show for `COc1cc(C2NC(=O)c3ccccc3O2)cc(OC)c1OC` (stereo not given)?
HT1080 IDH1KD tx: -2%; TGFb SMAD3 inh: 5%; ATXN2 expr inh: 16%; ATXN viability: inactive; HT1080-NT tox: 6%; HepG2 tox: -3%

What do the screens show for `CCC(=O)NC(c1cc(Cl)c2cccnc2c1O)C(C)C` (stereo not given)?
TGFb SMAD3 inh: 2.8µM*; ATXN2 expr inh: 7.1µM*; ATXN viability: inconclusive; HepG2 tox: -42%

Results for CCCCOc1ccc(C(=O)NNC(=S)NC(=O)CC)cc1 ?
HT1080 IDH1KD tx: inconclusive; TGFb SMAD3 inh: -13%; ATXN2 expr inh: 25µM*; ATXN viability: inconclusive; HT1080-NT tox: inconclusive; HepG2 tox: -1%

What do the screens show for `Cc1nn(C)c(Cl)c1CN1CCC(CO)(CCOc2ccccc2)CC1`?
HT1080 IDH1KD tx: -1%; TGFb SMAD3 inh: inconclusive; ATXN2 expr inh: -36%; ATXN viability: inactive; HT1080-NT tox: -7%; HepG2 tox: -40%

Results for COc1cccc(Cn2c(C)c(CNCc3ccccc3Cl)c(C(=O)O)c2C)c1 ?
TGFb SMAD3 inh: -2%; ATXN2 expr inh: 2%; ATXN viability: inactive; HepG2 tox: 1%

How did COc1ccc(S(=O)(=O)Nc2cc3c4c(oc3c3ccccc23)CC(C)(C)CC4=O)cc1 do in these assays?
HT1080 IDH1KD tx: inconclusive; TGFb SMAD3 inh: -10%; ATXN2 expr inh: -38%; ATXN viability: inconclusive; HT1080-NT tox: inconclusive; HepG2 tox: -27%

How did CCOc1ccc(N=Cc2c(C)[nH]n(-c3nc4ccccc4[nH]3)c2=O)cc1 do in these assays?
HT1080 IDH1KD tx: 3.7µM*; TGFb SMAD3 inh: -22%; ATXN2 expr inh: -36%; ATXN viability: inactive; HT1080-NT tox: 5.2µM*; HepG2 tox: 2.5µM*

Results for NC(=O)N/N=C\c1cc(Br)ccc1O ?
HT1080 IDH1KD tx: 0%; TGFb SMAD3 inh: -3%; ATXN2 expr inh: inconclusive; HT1080-NT tox: -4%; HepG2 tox: -27%

Results for Cc1ccn2c(Nc3ccccc3C)c(-c3ccccc3)nc2c1 ?
TGFb SMAD3 inh: -3%; ATXN2 expr inh: 14%; ATXN viability: inconclusive; HepG2 tox: 13µM*

What do the screens show for `COc1ccccc1C1CN(CCNC(=O)c2sccc2Cl)Cc2ccccc2O1` (stereo not given)?
ATXN viability: inactive

Results for COC1(OC)C(/C=C/c2ccc(Cl)cc2)C(C#N)(C#N)C1(OC)OC (stereo not given) ?
HT1080 IDH1KD tx: 21µM*; TGFb SMAD3 inh: inconclusive; ATXN2 expr inh: inconclusive; HT1080-NT tox: -23%; HepG2 tox: -44%

What do the screens show for `COc1ccc(-c2cc(C(F)(F)F)nc(NC3CCCC3)n2)cc1OC`?
HT1080 IDH1KD tx: inconclusive; TGFb SMAD3 inh: -2%; ATXN2 expr inh: 1%; ATXN viability: inactive; HT1080-NT tox: -23%; HepG2 tox: 22µM*

What do the screens show for `Cc1cc(C)cc(NC(=O)CCN2C(=O)c3ccccc3Sc3ncccc32)c1`?
TGFb SMAD3 inh: -11%; HepG2 tox: -14%

Results for Cc1onc(-c2ccccc2)c1C(=O)O/N=C(\N)c1ccc([N+](=O)[O-])o1 ?
HT1080 IDH1KD tx: -25%; TGFb SMAD3 inh: 13µM*; ATXN viability: inconclusive; HT1080-NT tox: inconclusive; HepG2 tox: 13µM*

Results for Oc1ccc(NCc2ccc(OCc3ccccc3Cl)cc2)cc1 ?
TGFb SMAD3 inh: 5µM*; ATXN2 expr inh: inconclusive; HepG2 tox: 7.1µM*

How did Cc1nnsc1C(=O)NC1CCCc2c1cnn2-c1cc(F)cc(F)c1 (stereo not given) do in these assays?
HT1080 IDH1KD tx: 0%; TGFb SMAD3 inh: -32%; ATXN2 expr inh: 8%; ATXN viability: inactive; HT1080-NT tox: 2%; HepG2 tox: -14%

How did O=C1CC[C@@H](O)CCN1CC[C@H](Sc1ccccc1)c1ccccc1 do in these assays?
HT1080 IDH1KD tx: 1%; TGFb SMAD3 inh: 1%; ATXN2 expr inh: -5%; ATXN viability: inactive; HT1080-NT tox: -15%; HepG2 tox: -10%

How did C=CC[C@@H](CC(=O)N(CCO)Cc1ccccc1)C(=O)N[C@@H](COC(=O)[C@@H](CC=C)Cc1ccc(F)cc1)Cc1c[nH]c2ccccc12 do in these assays?
HT1080 IDH1KD tx: inconclusive; TGFb SMAD3 inh: inconclusive; ATXN2 expr inh: -9%; ATXN viability: inconclusive; HT1080-NT tox: inconclusive; HepG2 tox: -18%

What do the screens show for `CO/N=C/C(=N\Nc1ccc(OC)cc1)C(=O)c1ccc(F)cc1`?
HT1080 IDH1KD tx: inconclusive; TGFb SMAD3 inh: 1%; ATXN2 expr inh: -22%; ATXN viability: inconclusive; HT1080-NT tox: 18%; HepG2 tox: 1%

How did Cc1cccc(N(C)C(=O)c2cc3cc4ccc(C)cc4nc3o2)c1 do in these assays?
HT1080 IDH1KD tx: 13µM*; TGFb SMAD3 inh: 1%; ATXN2 expr inh: 36%; ATXN viability: inactive; HT1080-NT tox: inconclusive; HepG2 tox: 1%

How did CCOC(=O)[C@]12CCCC=C1N(CCc1ccc(OC)c(OC)c1)C(=O)[C@H](CC(=O)NCCc1ccccc1OC)C2 do in these assays?
HT1080 IDH1KD tx: -20%; HT1080-NT tox: -18%
